The panel holds about 83,000 compounds, 20% with a hit somewhere; the sample as a whole holds those more often.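 Growth was measured after 48 h exposure to one concentration of compound in 96-well plates. Values under 10 count as active.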 Active and inactive are the calls of the source.
Tests used:
Experiment in all cases: NCI-60 one-dose screen, 48 h (100 = growth as untreated, 0 = no growth, -100 = all killed)
Details in all cases: 10 µM unless noted
[1] = system: DU-145 prostate
[2] = system: K-562 leukemia
[3] = system: MALME-3M melanoma
[4] = system: MDA-MB-231 breast
[5] = system: RXF 393 renal
[6] = system: SF-268 CNS
[7] = system: SF-295 CNS
[8] = system: SF-539 CNS
[9] = system: UACC-257 melanoma
[10] = system: M14 melanoma

Measured: growth

Oc1ccc(CCl)c2cccnc12
inactive: [1] 88.1% | [2] 43.9% | [3] 37.3% | [4] 94.5% | [5] 75.7% | [6] 73.2% | [7] 99% | [8] 90.3% | [9] 24.9% | [10] 61.6%

C[C@]12CC[C@@H]3c4cc(OC(F)F)c(OS(N)(=O)=O)cc4CC[C@H]3[C@@H]1CC[C@@H]2O
active: [1] 9.26% | [5] -5.44% | [7] 2.5% | [8] -3.28% | [10] 5.82%
inactive: [2] 12.3% | [3] 26.4% | [4] 43.3% | [6] 49.6% | [9] 67.4%

COc1ccc(CNC(=O)[C@H](O)[C@@H](N)Cc2ccccc2)cc1
inactive: [1] 113% | [2] 98.4% | [3] 108% | [4] 100% | [5] 107% | [6] 92.7% | [7] 97.9% | [8] 97.2% | [9] 108% | [10] 105%

COc1ccc(C2=Nn3c(nnc3-c3cc(Cl)cc(Cl)c3Cl)SC2)cc1
active: [1] 6.93% | [2] 2.96% | [7] 0.025% | [8] -8.32% | [10] -45.3%
inactive: [3] 37.2% | [4] 10.3% | [5] 14.4% | [6] 22.6% | [9] 37%

COc1cc(C(=O)c2cc(C)c3[nH]c4ccc(O)cc4c3c2C)cc(OC)c1OC
inactive: [4] 28.3% | [5] 31.9% | [6] 24% | [9] 64.8% | [10] 22.3%
active: [1] -13.4% | [2] 7.07% | [3] -8.11% | [7] 9.6% | [8] 1.71%

O=C1c2cccc3cccc(c23)C(=O)N1N1C(=O)c2cccc3c(NC4CCCCC4)ccc(c23)C1=O
inactive: [1] 106% | [2] 87.1% | [3] 90.8% | [4] 75.6% | [5] 92.9% | [6] 93.6% | [7] 95.3% | [8] 94.2% | [9] 100% | [10] 96.2%

COc1ccc(C2C(C#N)=C(N)Oc3c2sc2c(C)cccc32)cc1 (stereo not given)
active: [2] 6.98% | [5] -11.7% | [7] 3.47% | [8] -16.8% | [10] 8.58%
inactive: [1] 22.4% | [3] 62.5% | [4] 16.6% | [6] 49.6% | [9] 72.1%

O=C(N/N=C/c1ccc(Cl)cc1)c1ccc(C(F)(F)F)nc1Nc1cccc(C(F)(F)F)c1
active: [2] 1.81% | [6] 2.52% | [7] -22.9% | [8] 3.47%
inactive: [1] 13.2% | [3] 50.4% | [4] 16% | [5] 42.6% | [9] 20% | [10] 42.7%

Cc1c(C(=O)N[C@@H](Cc2ccccc2)C(=O)C(=O)NCc2ccc(F)cc2)[nH]c2ccccc2c1=O
inactive: [1] 105% | [2] 84.2% | [3] 102% | [4] 100% | [5] 103% | [6] 97.4% | [7] 105% | [8] 101% | [9] 101% | [10] 103%

O=C(Cc1ccc(F)c(Cl)c1)Nc1cc(C2(C(F)(F)F)CC2)nn1Cc1ccccc1
active: [5] -23.5%
inactive: [1] 89.8% | [2] 77.1% | [3] 60.4% | [4] 14.1% | [6] 17.1% | [7] 24.8% | [8] 50.6% | [9] 91.1% | [10] 70.8%

Oc1ccc(C#CCOc2ccccc2)cc1CNCCN(Cc1ccccn1)Cc1ccccn1
inactive: [1] 28.6% | [3] 25.2% | [4] 47% | [5] 16% | [6] 13% | [8] 11.3% | [9] 15.4%
active: [2] 8.65% | [7] 4.52% | [10] 6.22%

COc1cc(C2CC(c3ccc(N(C)C)cc3)=NN2C(C)=O)cc(OC)c1OC (stereo not given)
inactive: [2] 17.6% | [3] 37.9% | [4] 56.3% | [6] 35% | [7] 12.1% | [9] 56.5% | [10] 19.4%
active: [1] 2.14% | [5] -17.7% | [8] -21.4%

COc1cc(C(=O)c2cc(C)c3[nH]c4ccc(C)cc4c3c2C)cc(OC)c1OC
inactive: [2] 11.5% | [3] 34.3% | [4] 27.6% | [5] 36.8% | [6] 29.3% | [7] 11.7% | [9] 68.8% | [10] 23.7%
active: [1] 1.16% | [8] 0.519%

O=C(CCc1nnc(-c2c(Cl)cccc2Cl)o1)c1nc2ccccc2[nH]1
active: [2] 2.22%
inactive: [1] 82.2% | [3] 79.3% | [4] 38.3% | [5] 81.5% | [6] 68.1% | [7] 59.5% | [8] 95.2% | [9] 78.6% | [10] 55.8%

O=c1c2cc(F)ccc2sc2c(NCCCNCCO)nc3ccccc3c12
active: [1] 8.53% | [2] -44.3% | [4] -33.1% | [8] -24.1% | [10] -79%
inactive: [3] 69.5% | [5] 44.8% | [6] 41.6% | [7] 65.3% | [9] 91.2%

COc1cc(C(=O)/C=C/c2c(Cl)nc3sccn23)cc(OC)c1OC
inactive: [1] 83.8% | [2] 37.6% | [3] 91.9% | [4] 77.2% | [5] 79.5% | [6] 77.8% | [7] 112% | [8] 86.5% | [9] 71.3% | [10] 79.4%

COc1ccc2sc3c(NCCCNCCO)nc4ccccc4c3c(=O)c2c1
inactive: [1] 41% | [3] 85.9% | [5] 52.3% | [6] 50.8% | [7] 85.7% | [8] 45.5% | [9] 92.3%
active: [2] -28.2% | [4] -12.9% | [10] -66.6%

O=C(/C=C/c1sc(Cl)nc1Cl)c1ccc(Br)cc1
active: [2] 9.52%
inactive: [1] 98.6% | [3] 83.6% | [4] 90.4% | [5] 85.5% | [6] 94.1% | [7] 95.9% | [8] 71.1% | [9] 98.3% | [10] 67.8%

COc1ccc(C2CC(c3ccc(Nc4nc(Nc5ccc(F)cc5)nc(Nc5ccc(Cl)cc5)n4)cc3)=NN2C(C)=O)cc1 (stereo not given)
inactive: [1] 122% | [2] 114% | [3] 88.1% | [4] 90.9% | [5] 86.6% | [6] 131% | [7] 103% | [8] 101% | [9] 98.5% | [10] 104%

COc1ccc(C2C(N)=NNC2c2cccc(O)c2)cc1 (stereo not given)
inactive: [1] 125% | [2] 89% | [3] 88.5% | [4] 104% | [5] 97.2% | [6] 99.4% | [7] 92.1% | [8] 95.4% | [9] 107% | [10] 104%

Cc1ccc(/C=C2\Oc3ccc(O)c(O)c3C2=O)cc1
inactive: [1] 46.1% | [2] 19.2% | [3] 66.1% | [4] 56.1% | [5] 27.4% | [6] 37.5% | [7] 54% | [8] 32.7% | [9] 96.6% | [10] 56.1%

CCOC(=O)Cn1c(C)c(/C=N/NC(=O)c2cc3c(ccc4ccccc43)o2)c2ccccc21
active: [5] -11.1% | [8] -14.1%
inactive: [1] 11.2% | [2] 10.9% | [3] 70.8% | [4] 38.8% | [6] 35.7% | [7] 19.3% | [9] 41.5% | [10] 16.8%

O=C1c2ccccc2NC(n2sc3ccccc3c2=O)N1c1ccccc1 (stereo not given)
inactive: [1] 107% | [2] 95.5% | [3] 106% | [4] 90.6% | [5] 110% | [6] 91.7% | [7] 99.6% | [8] 94.7% | [9] 120% | [10] 102%

NCCCNc1nc2ccccc2c2c(=O)c3cc(OC(F)(F)F)ccc3sc12
inactive: [3] 80.9% | [5] 60.7% | [6] 51% | [7] 33.4% | [9] 104%
active: [1] -10.7% | [2] -34.7% | [4] -43.2% | [8] -72% | [10] -26.4%

c1cc(-c2nnc(SSc3ncnc4nc[nH]c34)o2)ccn1
inactive: [1] 41.5% | [2] 17% | [3] 103% | [4] 20.6% | [5] 61.8% | [6] 35% | [7] 21.9% | [8] 15.4% | [9] 51.9%
active: [10] 7.94%

Reference: PubChem BioAssay (NCI)
